# Assay results reported in a collection of fitness landscapes (doi:10.1126/science.1257360).
# Whole data set: some 140,000 sequences, median “enrichment ratio after two sorts for PhoP signalling” near 0, cut for the highest 2% near 11. The sample as a whole holds a higher share of the highest values than the screen did.
# B1: PhoQ; a variant is named by its letters at X, in order, P23837 (parent)
# chain: MKKLLRLFFPLSLRVRFLLATAAVVLVLSLAYGMVALIGYSVSFDKTTFRLLRGESNLFYTLAKWENNKLHVELPENIDKQSPTMTLIYDENGQLLWAQRDVPWLMKMIQPDWLKSNGFHEIEADVNDTSLLLSGDHSIQQQLQEVREDDDDAEMTHSVAVNVYPATSRMPKLTIVVVDTIPVELKSSYMVWSWFIYVLSANLLLVIPLLWVAAWWSLRPIEALAKEVRELEEHNRELLNPATTRELTSLVRNLNRLLKSERERYDKYRTTLTDLTHSLKTPLXXLQXXLRSLRSEKMSVSDAEPVMLEQISRISQQIGYYLHRASMRGGTLLSRELHPVAPLLDNLTSALNKVYQRKGVNISLDISPEISFVGEQNDFVEVMGNVLDNACKYCLEFVEISARQTDEHLYIVVEDDGPGIPLSKREVIFDRGQRVDTLRPGQGVGLAVAREITEQYEGKIVAGESMLGGARMEVIFGRQHSAPKDE
# Variants of: B1
# Test: enrichment ratio after two sorts for PhoP signalling (ratio (wild type AVST 3.29)); higher = more functional
# Details: with PhoP (E. coli)
row,Variant,enrichment ratio
1,DFYH,≤ 0.25
2,PRHA,≤ 0.25
3,KVWY,≤ 0.25
4,KKYK,≤ 0.25
5,ETML,≤ 0.25
6,RGLV,≤ 0.25
7,VGLV,12.3
8,AGLV,12.7
9,VRLV,≤ 0.25
10,CFLV,≤ 0.25
11,APLV,≤ 0.25
12,NGLV,6.65
13,TGLV,12.3
14,SGHK,≤ 0.25
15,VHLV,≤ 0.25
16,SGLV,17.9
17,LWQD,≤ 0.25
18,FDMF,≤ 0.25
19,VNQQ,≤ 0.25
20,YCCF,≤ 0.25
21,NGGQ,≤ 0.25
22,MMPC,≤ 0.25
23,LNWD,≤ 0.25
24,VQIE,≤ 0.25

row,Variant,enrichment ratio
1,QIPP,≤ 0.25
2,MGLV,15.2
3,MGLW,≤ 0.25
4,GYLV,≤ 0.25
5,GGLV,13.7
6,MGLA,2.09
7,NILV,0.722
8,YFRP,≤ 0.25
9,IDDH,≤ 0.25
10,FGMQ,21.1
11,FGMS,0.618
12,FGMV,16.7
13,FGMW,≤ 0.25
14,FGGG,≤ 0.25
15,FGMD,≤ 0.25
16,FGGQ,3.04
17,FGMI,11.8
18,FGMG,0.824
19,YKMH,≤ 0.25
20,HWMV,≤ 0.25
21,RAPQ,≤ 0.25
22,ATVM,6.8
23,STPC,≤ 0.25
24,MGGS,17.9

row,Variant,enrichment ratio
1,MGYF,12.2
2,TGYF,1.56
3,MGVV,15.6
4,RGYF,≤ 0.25
5,MGWV,6.77
6,MGHV,2.03
7,MGVA,≤ 0.25
8,MGVK,≤ 0.25
9,MGWI,1.07
10,TGVV,0.277
11,MGYV,13.4
12,MMRA,≤ 0.25
13,DQCN,≤ 0.25
14,MMLA,≤ 0.25
15,ASGS,3.2
16,MGGA,24.1
17,MGCI,5.38
18,MGDI,≤ 0.25
19,MTYQ,2.5
20,MGGD,≤ 0.25
21,MGCV,14
22,MGKI,≤ 0.25
23,MGDS,≤ 0.25
24,MGGQ,2.83

row,Variant,enrichment ratio
1,MGGH,20.1
2,MGKH,≤ 0.25
3,MGYQ,14
4,SGGC,10.9
5,HITM,≤ 0.25
6,PRMN,≤ 0.25
7,EYFG,≤ 0.25
8,DTNW,≤ 0.25
9,LCAW,≤ 0.25
10,IYCG,≤ 0.25
11,MGYS,12.2
12,MGYI,13.6
13,MGDR,≤ 0.25
14,GGHL,≤ 0.25
15,TGYS,1.45
16,MGWA,≤ 0.25
17,MGHL,19.3
18,MGHF,0.887
19,MGHI,19.7
20,MGYD,≤ 0.25
21,MGYK,≤ 0.25
22,TGHL,7.55
23,EVSV,≤ 0.25
24,VKDT,≤ 0.25

row,Variant,enrichment ratio
1,DASS,≤ 0.25
2,QDGG,≤ 0.25
3,RYTL,≤ 0.25
4,TYTL,15.2
5,KATL,≤ 0.25
6,SPTL,≤ 0.25
7,KSTL,≤ 0.25
8,NITL,≤ 0.25
9,FSTL,4.4
10,TVTL,15.2
11,TATL,16.3
12,NATL,≤ 0.25
13,TMTL,20.9
14,GYTL,≤ 0.25
15,AVIL,1.98
16,LGEK,≤ 0.25
17,DFEL,≤ 0.25
18,FLSP,≤ 0.25
19,RASH,≤ 0.25
20,CMTL,≤ 0.25
21,CFTL,15.7
22,TGTL,13.5
23,CITL,≤ 0.25
24,GGTL,5.81

row,Variant,enrichment ratio
1,NGTL,≤ 0.25
2,FIIG,≤ 0.25
3,YFRE,≤ 0.25
4,YALE,14.7
5,KALE,≤ 0.25
6,NHLE,≤ 0.25
7,MKLE,≤ 0.25
8,FTLE,5.91
9,HKLE,≤ 0.25
10,TKLE,12.7
11,QPLE,≤ 0.25
12,YELE,13.8
13,YEVE,≤ 0.25
14,AHLE,12.9
15,AILE,2.65
16,PLTV,≤ 0.25
17,YFSG,≤ 0.25
18,RYRE,≤ 0.25
19,SNND,≤ 0.25
20,GKDT,≤ 0.25
21,PQNK,≤ 0.25
22,KRMQ,≤ 0.25
23,ADMG,≤ 0.25
24,AIMG,6.65

row,Variant,enrichment ratio
1,MEHV,14.3
2,MEMS,63.4
3,KKMS,≤ 0.25
4,MEMW,≤ 0.25
5,AKMG,18.6
6,YYHV,≤ 0.25
7,MEMV,14.8
8,MKMV,≤ 0.25
9,MKMS,≤ 0.25
10,MTHV,≤ 0.25
11,VCGT,≤ 0.25
12,VPIR,≤ 0.25
13,IAQH,≤ 0.25
14,SNQM,9.41
15,RNTT,≤ 0.25
16,NFHF,≤ 0.25
17,RATT,≤ 0.25
18,RPPR,≤ 0.25
19,QKLG,≤ 0.25
20,PTLR,≤ 0.25
21,NSHF,≤ 0.25
22,VEMG,6.39
23,VEKK,≤ 0.25
24,VEMV,27.4

row,Variant,enrichment ratio
1,MEMG,12.8
2,MKMG,≤ 0.25
3,MEVG,4.29
4,LQGT,≤ 0.25
5,RYHM,≤ 0.25
6,FHIH,≤ 0.25
7,PDKA,≤ 0.25
8,SVGW,14.4
9,SQGW,≤ 0.25
10,SRGW,2.5
11,SYGW,≤ 0.25
12,SIGW,11.7
13,SCGW,20.5
14,SVHW,≤ 0.25
15,KYGW,≤ 0.25
16,SVGD,≤ 0.25
17,TMAH,1.31
18,NNEC,≤ 0.25
19,VWTE,≤ 0.25
20,RHES,≤ 0.25
21,IKSM,≤ 0.25
22,WYNQ,≤ 0.25
23,MFWL,≤ 0.25
24,IAEM,≤ 0.25

row,Variant,enrichment ratio
1,TAEM,25.7
2,TAAM,13.6
3,LQEM,≤ 0.25
4,KAAM,≤ 0.25
5,TATI,5.19
6,TATM,27
7,KANE,≤ 0.25
8,TAGE,≤ 0.25
9,TARM,≤ 0.25
10,YATM,≤ 0.25
11,TANE,18.3
12,LGLR,≤ 0.25
13,IPIH,≤ 0.25
14,IDYN,≤ 0.25
15,LPTD,≤ 0.25
16,HEFY,≤ 0.25
17,DTSM,≤ 0.25
18,KAGL,≤ 0.25
19,TAWM,9.41
20,NAGL,≤ 0.25
21,YANM,0.317
22,TAPM,≤ 0.25
23,TANK,≤ 0.25
24,TAGL,12.4

row,Variant,enrichment ratio
1,KANM,≤ 0.25
2,TACK,11.6
3,TANS,11.9
4,TANM,19.5
5,TANL,10
6,ERPF,≤ 0.25
7,TCLM,1.01
8,EGYT,≤ 0.25
9,LDPK,≤ 0.25
10,DMWR,≤ 0.25
11,EPFH,≤ 0.25
12,QHGK,≤ 0.25
13,DCLA,≤ 0.25
14,YSEC,≤ 0.25
15,TAGD,9.3
16,TAWE,24.5
17,NWCM,≤ 0.25
18,TAVM,2.01
19,TAGM,13.2
20,KAWE,≤ 0.25
21,KACM,≤ 0.25
22,YANA,≤ 0.25
23,NAWE,≤ 0.25
24,TACM,12.4

row,Variant,enrichment ratio
1,TANA,15.9
2,KANA,≤ 0.25
3,QGRI,≤ 0.25
4,SQSD,≤ 0.25
5,AVQG,≤ 0.25
6,ICYL,≤ 0.25
7,MLLM,7.62
8,DQQR,≤ 0.25
9,KFML,≤ 0.25
10,GDAW,≤ 0.25
11,HFFI,≤ 0.25
12,RKHF,≤ 0.25
13,WQPT,≤ 0.25
14,ALSK,2.03
15,AKSQ,20.1
16,VLSQ,≤ 0.25
17,YTSQ,≤ 0.25
18,RISQ,≤ 0.25
19,TTSQ,16.8
20,AHSQ,≤ 0.25
21,KQSQ,≤ 0.25
22,ALSQ,16.2
23,CISQ,55.8
24,ADSQ,≤ 0.25

row,Variant,enrichment ratio
1,NISQ,≤ 0.25
2,TLEP,≤ 0.25
3,DVCT,≤ 0.25
4,TMFF,≤ 0.25
5,WISQ,≤ 0.25
6,VHSQ,≤ 0.25
7,GTSQ,5.69
8,AISQ,15.6
9,ATSQ,11.6
10,ATSK,4.37
11,GRRA,≤ 0.25
12,KANK,≤ 0.25
13,LHPY,≤ 0.25
14,YEKR,≤ 0.25
15,IVLL,1.17
16,SDSV,5.55
17,SGSV,12.1
18,SPTA,≤ 0.25
19,NSSV,≤ 0.25
20,TSSV,20
21,TVTA,19.9
22,SGDW,≤ 0.25
23,SQSV,11.9
24,SRSV,≤ 0.25

row,Variant,enrichment ratio
1,KSSV,≤ 0.25
2,KSTA,≤ 0.25
3,SGWR,≤ 0.25
4,VCWY,≤ 0.25
5,PCPR,≤ 0.25
6,KLGA,≤ 0.25
7,AKGF,≤ 0.25
8,EKFN,≤ 0.25
9,AGVG,1.3
10,IANT,≤ 0.25
11,SESV,16.9
12,TQSV,20.7
13,NVSV,≤ 0.25
14,SISV,11.6
15,LASV,≤ 0.25
16,LLSV,≤ 0.25
17,VLSV,≤ 0.25
18,TLSV,16.7
19,KYSV,≤ 0.25
20,SCSV,9.38
21,SLSV,7.73
22,DDSV,≤ 0.25
